# Pol iota inh = inhibitors of human DNA polymerase iota; Q9UNA4; Potency, µM (doses to about 115 µM), for the others: at the highest dose activity, negative = inhibition, most hits filed as inhibitors; AID 588590; 390,000 tested, 1% active; Pol iota fluorescent replication assay, 10 min
#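 Pol iota at 10 nM preincubated 15 min with compounds at room temperature; reaction started with fluorescent substrate, 50 nM final. Fluorescence read kinetically at 0 and 10 min; buffer-only wells as negative control.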
# POLB inh = DNA polymerase beta (human) inhibition; P06746; Pol beta primer extension/strand displacement, fluorescence kinetic; Potency, µM (series often up to 114 µM), for the others: at the highest dose activity change, negative = inhibition, most hits filed as inhibitors; 340,000 tested, 1.3% active; AID 485314; further: on the % scale 0 is the no-effect control and ±100 the full control effect
#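 Preincubation: enzyme (10 nM) with compound, 15 min, RT. Reaction: substrate added to 50 nM final. Reads: 0 and 10 min. Analysis: normalized, Hill fit.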
# Pol kappa inh = inhibitors of human DNA polymerase kappa; purified Pol kappa, fluorescent DNA synthesis assay, 10 min; Potency, µM (series often up to 107 µM), for the others: top-dose activity, negative = inhibition, actives largely listed as inhibitors; AID 588579; 400,000 tested, 0.53% active; Q9UBT6; further: on the % scale 0 is the no-effect control and ±100 the full control effect
#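 Activity was followed as the change in fluorescence between reads at 0 and 10 min after starting the reaction with 50 nM substrate. Beforehand, 10 nM polymerase had been preincubated with compound for 15 min at room temperature.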
# Pol eta inh = blocks human DNA polymerase eta activity; Q9Y253; recombinant Pol eta, fluorescent DNA replication assay; Potency, µM (top dose mostly 114 µM), inactives show at the highest dose activity change, negative = inhibition, most hits filed as inhibitors; 390,000 tested, 1.2% active; AID 588591; further: on the % scale 0 is the no-effect control and ±100 the full control effect
# Target sequence (Q9Y253 whole entry, looked up): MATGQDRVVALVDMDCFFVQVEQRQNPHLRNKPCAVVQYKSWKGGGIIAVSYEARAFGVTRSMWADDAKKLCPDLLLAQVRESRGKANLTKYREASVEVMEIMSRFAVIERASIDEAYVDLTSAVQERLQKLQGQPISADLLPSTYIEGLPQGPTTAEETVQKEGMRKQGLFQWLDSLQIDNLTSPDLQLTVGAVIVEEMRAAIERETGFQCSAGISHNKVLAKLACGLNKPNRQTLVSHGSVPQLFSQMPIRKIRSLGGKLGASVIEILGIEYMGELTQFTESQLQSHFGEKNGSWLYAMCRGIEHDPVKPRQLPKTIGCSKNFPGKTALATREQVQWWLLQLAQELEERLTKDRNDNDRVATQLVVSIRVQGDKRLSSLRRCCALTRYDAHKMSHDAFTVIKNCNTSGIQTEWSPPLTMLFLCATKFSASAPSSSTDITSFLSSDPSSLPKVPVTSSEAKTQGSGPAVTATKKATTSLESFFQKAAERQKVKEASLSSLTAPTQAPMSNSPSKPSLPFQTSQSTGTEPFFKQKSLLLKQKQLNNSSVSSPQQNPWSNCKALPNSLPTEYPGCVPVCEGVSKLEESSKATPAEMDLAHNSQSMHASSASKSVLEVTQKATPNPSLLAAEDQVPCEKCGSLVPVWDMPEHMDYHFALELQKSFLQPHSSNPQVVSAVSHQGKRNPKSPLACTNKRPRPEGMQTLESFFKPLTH
#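 Pol eta (10 nM) was preincubated with compounds for 15 min at room temperature, after which fluorescent replication substrate (50 nM final) was added to start the reaction. Fluorescence was read kinetically at 0 and 10 min.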
# FEN1 inhibitor = inhibitors of human flap endonuclease 1; P39748; Recombinant FEN1 flap cleavage, fluorescence, 15 min; Potency, µM (top dose mostly 114 µM), for the others: at the highest dose activity change, negative = inhibition, hits mostly inhibitors; 390,000 tested, 0.35% active; further: on the % scale 0 is the no-effect control and ±100 the full control effect; nearly all actives have a fitted effect of over 65% in size
#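 FEN1 at 10 nM, compound pretreatment for 15 min (room temperature), 50 nM final substrate to initiate; endpoint reads at 0 and 15 min; DMSO-only plates used as vehicle background.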
# WRN inhibitor = WRN helicase (human) inhibition; Q14191; WRN helicase unwinding, fluorescent forked duplex, kinetic; Potency, µM (doses to about 114 µM), inactives show top-dose activity change, negative = inhibition, most hits filed as inhibitors; 360,000 tested, 0.46% active; further: on the % scale 0 is the no-effect control and ±100 the full control effect; nearly all actives have a fitted effect of over 55% in size
#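 WRN at 20 nM final was preincubated with compound for 15 min at room temperature; reaction started with 100 nM forked duplex oligonucleotide carrying fluorophore and quencher plus 2 mM ATP (final). Unwinding followed kinetically by red fluorescence (ex 525/em 598 nm).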
# Numbers without * were called inactive; ? = inconclusive; . = no result shown; [ ] = dose if it differs, or a comment. Only some compounds are listed: those with a hit (about 2.4% of all), similar ones and a draw of the others. The call rests on the fitted dose curve; in most records, active means well fitted curve in the direction sought with a large enough effect; inconclusive means small, poorly fitted or top-dose-only effect, or another doubt; inactive means no such curve, though single readings can be large; an effect the other way counts as inactive or inconclusive. Potency means the concentration at half of the fitted maximal effect.
SMILES,Pol iota inh,POLB inh,Pol kappa inh,Pol eta inh,FEN1 inhibitor,WRN inhibitor
COc1ncc2nc(-c3ccccc3)c(=O)n(C3CC3)c2n1,.,.,-2.6%[60.1 µM],.,.,.
C=CCN1C(=O)/C(=C/c2ccc(-c3ccc(F)cc3)o2)SC1=S,12.6%,10µM*,-0.1%,-11.3%,-3.9%,-2.7%
NS(=O)(=O)c1ccc(-c2ccc(C=O)o2)cc1,51.0%,-28.7%,-6.1%,-8.9%,-3.8%,4.3%[57.1 µM]
Cc1ccc(N=C2NC(=O)/C(=C/c3cccs3)S2)cc1C,3.9%,10µM*,0.5%,-14.9%,1.0%,-11.4%
CC1(C)c2ccccc2N2CC(=O)N(CC(N)=O)C21C (configuration not stated),?,44.7µM*,44.7µM*,?,79.4µM*,56.2µM*
Cc1ccc(O)c(C(=O)c2cc(C#N)c(=O)n(-c3nccs3)c2)c1,?,25.1µM*,-43.1%,39.8µM*,-32.4%,-35.0%
Cc1ccc(OCC(=O)NNC(=O)c2cc3ccccc3o2)cc1C,?,28.2µM*,?,?,1.5%,-19.5%
CC(C)(C)c1ccc(C(=O)Nc2sc3c(c2C#N)CCC(C(C)(C)C)C3)cc1 (configuration not stated),2.4%,-0.5%,-0.3%,-18.5%,13.3%,.
COc1cccc(/C=C2\Oc3cc(OCC(=O)N4Cc5ccccc5C[C@H]4C(=O)O)ccc3C2=O)c1,?,1.8%,-31.2%,50.1µM*,?,-9.1%[11.6 µM]
O=C1ON=C(c2ccccc2)/C1=C/c1ccccc1,-8.0%,8.2%,11.9%,-0.3%,34.7%,-3.4%
CN(C)CCNc1nccc(N2CCN(C)CC2)n1,-3.6%,.,0.2%,.,-10.6%,.
Cc1c(C(=O)O)cnc2c([N+](=O)[O-])cnn12,60.3%,?,-33.4%,?,-11.3%,79.4µM*
CC(=O)c1ccc(NC(=S)NC(=O)/C=C/c2ccccc2)cc1,30.4%,-21.7%,-7.6%,-20.7%,-2.4%,-0.5%
Cc1ccc(NC(=O)CS(=O)CC(=O)Nc2ccc3c(c2)OCO3)cc1Cl (configuration not stated),?,50.1µM*,-28.6%,?,-12.6%,-10.2%
CC(C)(C)c1ccc(S(=O)(=O)N2CCN(c3nc(-c4ccccc4)nc4ccccc34)CC2)cc1,2.1%,.,3.2%,.,9.7%,.
O=C(NN=Cc1ccc(O)c(O)c1)c1ccccc1,.,.,.,.,.,-17.7%
COC(=O)CCC(=O)OC1(C)C(=O)C2=CN(CC3CC3)C(c3ccc(OC)cc3)=CC2=C(Br)C1=O (configuration not stated),?,-2.8%,0.7%,79.4µM*,7.5%,-8.2%[57.1 µM]
COc1ccc(-c2ccc(/C=C3/C(=N)N4C(C)=CSC4=NC3=O)o2)c([N+](=O)[O-])c1,17.8µM*,?,?,?,?,?
O=C(O)CNC(=O)[C@@H](CS)Cc1ccccc1,.,.,-11.0%[12 µM],.,.,.
O=C(Nc1ccc(S(=O)(=O)Nc2ncccn2)cc1)c1cccc(Cl)c1,20.4%,-10.2%,-15.9%[60.1 µM],-17.9%,18.4%,.
CCOc1cc(/C=C(\C#N)c2nc3ccccc3[nH]2)ccc1OC(C)C(=O)O (configuration not stated),-12.8%,4.0%,-11.2%,-5.5%,-1.4%,-18.1%
Cc1cccc(C)c1-n1cccc1/C=C1/C(=N)N2C(=NC1=O)SN=C2S(C)(=O)=O,64.5%,?,-7.1%,79.4µM*,-4.1%,-12.2%[11.6 µM]
O=C(CSc1nccn1-c1cccc(Cl)c1)Nc1cccc2ccccc12,-1.3%,10.6%,-5.1%[60.1 µM],-6.2%,?,.
CCCn1c(CCC(=O)O)ccc1-c1ccc(OC)cc1,5.9%,25.1µM*,-4.2%[60.1 µM],?,-3.6%,-26.7%
Cc1nc(S/C(=C\c2ccc(OCc3ccccc3Cl)cc2)C(=O)O)n[nH]1,?,1.5%,5.9%,31.6µM*,4.6%,-13.2%[57.1 µM]
SMILES,Pol iota inh,POLB inh,Pol kappa inh,Pol eta inh,FEN1 inhibitor,WRN inhibitor
FC(F)(F)C(F)(F)C(F)(F)c1nc2ccccc2[nH]1,3.3%,.,3.2%,.,24.0%,.
O=C(OCc1ccc([N+](=O)[O-])cc1)C1CC(=O)N(CCc2ccccc2)C1 (configuration not stated),8.6%,.,-13.7%,-7.3%,-1.6%,-17.7%
CCc1nnc(NS(=O)(=O)c2ccc(NC(=S)NC(=O)c3ccccc3)cc2)s1,5.5%,6.6%,-1.4%,-9.5%,-0.3%,-25.3%
COc1ccc(C2CC(c3ccccc3)Oc3cc4c(cc32)OCO4)cc1 (configuration not stated),?,.,-2.2%,.,?,.
NC(=O)[C@@H]1CCCNc2c(I)cc([N+](=O)[O-])cc2C(=O)N[C@@H](CO)C(=O)N[C@@H](Cc2ccc(O)cc2)C(=O)N1,-5.5%,-12.3%,12.5%,-2.8%,-2.6%,-7.6%
Cc1ccc(CSC2=NS(=O)(=O)c3ccccc32)cc1,?,.,-12.2%,.,-18.2%,.
Cc1ccc(S(=O)(=O)N2CCCN(c3nc(-c4cccs4)nc4ccccc34)CC2)cc1,16.1%,.,4.1%,.,4.5%,.
Cc1oc(-c2ccccc2F)nc1CS(=O)(=O)CC(=O)N1CCN(c2ccc(Cl)cc2)CC1,4.3%,0.6%,-18.9%,-15.8%,-5.5%,.
Cc1ccc(Cl)cc1N1CCN(C(=O)CSc2cc(=O)n(C)c3ccccc23)CC1,-5.1%,16.4%,-4.8%,-2.3%,-17.0%,.
NS(=O)(=O)c1ccc(NNC(=O)c2ccccc2)cc1,6.1%,12.2%,-3.4%,-5.7%,18.7%,-7.6%
CC(=O)N/C(=C/c1ccccc1)c1sc2ccccc2[n+]1CCCCI,?,.,-32.8%,.,?,.
CCN(c1ccccc1)S(=O)(=O)c1cc(C(=O)NCc2ccco2)ccc1C,?,.,-14.2%,79.4µM*,7.0%,-4.1%[11.6 µM]
C[n+]1c(/C=C/c2ccc(F)cc2)ccc2ccccc21,28.7%,.,-27.4%,.,?,.
CN(/C=C/C(=C\C=[N+](C)c1ccccc1)OCCCS(=O)(=O)[O-])c1ccccc1,?,50.1µM*,?,-4.1%,-17.9%,-31.0%
CC(C)Oc1ccc(CNC(=O)CN2C(=O)c3cccnc3Oc3ccc(Cl)cc32)cc1,7.2%,1.3%,-22.6%,-17.0%,-5.2%,.
Cc1[nH]c2ccccc2c1/C=N/NC(=O)c1ccc(N)cc1,-5.6%,20µM*,-4.9%,-16.8%,-32.2%,-6.6%
CC(C)=CCC/C(C)=C/CC/C(C)=C/CSc1ccccc1C(=O)O,25.1µM*,?,.,31.6µM*,.,.
O=C(CS(=O)(=O)c1ccccc1)Nc1ccc(Cl)cn1,43.5%,1.9%,-7.7%,-20.0%,5.0%,7.3%
COc1ccc(N(CCN2C(=O)c3ccccc3C2=O)C(=O)c2cccc([N+](=O)[O-])c2)cc1,-15.0%,0.159µM*,2.5%[60.1 µM],?,-6.8%,0.2%

# High-throughput results from PubChem.
